Test results taken from PubChem BioAssay (NCI).
About 79,000 compounds went through this panel and 15% of them were active in at least one assay; those are over-represented in the sample as a whole. A number with no mark means an inactive call. Rule as the data show it: active = growth inhibition above about 70%; inactive = the rest.

Experiment: NCI Yeast Anticancer Drug Screen. Data for the mec2-1 strain (AID 157)
Details: S. cerevisiae mec2-1 strain, at 50.0 µM, stronger effect = higher value
Protocol: Growth inhibition of yeast strains with defined genetic alterations is measured as a screen for potential anti-cancer activity. Selected strains with alterations in DNA damage repair or cell cycle control were exposed to compounds and growth inhibition was measured relative to vehicle treated controls. The strain used in this assay is mec2-1

| Compound | growth inhibition |
| --- | --- |
| COC(=O)c1cc(=O)[nH]c(=O)[nH]1 | -12.8% |
| CCOP(C)(=O)/C(Cc1ccc(OC)c(OC)c1)=N\O (stereo not given) | -22.8% |
| CCC/C(=N/NC(N)=O)c1ccco1 | -1.55% |
| c1ccc2c(c1)C(=Nc1ccc(N=C3c4ccccc4-c4ccccc43)cc1)c1ccccc1-2 | -0.55% |
| CCC(c1ccc(OC)cc1)c1cc2c(cc1OCCO)OCO2 (stereo not given) | 66.3% |
| OC(CC(c1ccccc1)c1cccc2ccccc12)(c1ccccc1)c1ccccc1 (stereo not given) | -17.9% |
| [N-]=[N+]=Nc1ccnc2c(C(F)(F)F)cccc12 | -18.1% |
| COc1cc2c(cc1OC)C1c3cc(OC)c(OC)cc3CC(=O)N1CC2 (stereo not given) | 7.1% |
| CCN(C)c1nc(N(C)CC)c2nc(N(C)CC)nc(N(C)CC)c2n1 | -3.4% |
| [Cl][Pt+2][Cl].[NH-]c1ccc(CC(=O)O)cc1[NH-] | 7.1% |
| Cc1cc(C)c(C#N)c(SC(C(=O)NC(C)(C)C)c2ccccc2)n1 (stereo not given) | -16.8% |
| Nc1c(Cl)cc2c(c1Br)C(=O)c1ccccc1C2=O | -3.5% |
| CCOC(=O)c1ccc(NCc2cccc([N+](=O)[O-])c2)cc1 | -18.5% |
| Cc1ccnc(N=C(N)Nc2cc(C)ccn2)c1 | 26.4% |
| CCN(CC)CCNC(=O)c1ccc(NCN2C(=O)NC(c3ccccc3)(c3ccccc3)C2=O)cc1 | 3.4% |
| Cc1cnc(N)s1 | -23.9% |
| COC(=O)CCS/C=C/C(=O)O | -8.6% |
| CCN(CC)c1ccc2c(c1)Cc1ccccc1-2 | 1.15% |
| Nc1ncnc2nc(N3CCN(CCO)CC3)[nH]c12 | -8.75% |
| CNCCCc1cc(-c2ccc([N+](=O)[O-])cc2)n[nH]1 | 0.5% |

| Compound | growth inhibition |
| --- | --- |
| CCC(O)(c1ccc(OC)cc1)C(c1ccc(OCc2ccccc2)cc1)c1ccc(OCc2ccccc2)cc1 (stereo not given) | -22.2% |
| O=c1c2[nH]cnc2n(-c2ccccc2)c(=S)n1-c1ccccc1 | 1.8% |
| C(=C1\CCC/C(=C/c2ccccc2)C1=NNc1ccccc1)/c1ccccc1 | 2.35% |
| CSc1ccc(C(=O)c2ccc(SC)cc2)cc1 | 15.8% |
| COc1ccc(C2C(C#N)=C(S)N(C3OC(COC(C)=O)C(OC(C)=O)C(OC(C)=O)C3OC(C)=O)C(c3ccccc3)=C2C(C)=O)cc1 (stereo not given) | 38.4% |
| OC1c2ccccc2-c2ccc(NCc3ccc4c(c3)OCO4)cc21 (stereo not given) | -11.2% |
| COc1ccc(C(=O)c2ccc(C(=O)O)cc2)c(OC)c1 | -17.5% |
| COc1cc(/C=C2/C(=O)N(C(=O)c3ccc(Cl)cc3)N=C2C)cc(OC)c1OC | -5.75% |
| CNC(=O)OCc1c(COC(=O)NC)c(-c2ccc(SC)cc2)n(C)c1C | 8.4% |
| COc1ccccc1C1(CBr)OCCO1 | -7.7% |
| Cc1c(C)c(C)c(CCl)c(CCl)c1C | 16.9% |
| Cc1ccc(C(C#N)c2ccc(N)cc2)cc1 (stereo not given) | -21.3% |
| O=NNc1ccc(Oc2ccccc2)cn1 | -13.5% |
| CN=C(NC#N)NCc1ccccc1 | 7.35% |
| CCOC(=O)[n+]1c(C)ccc2ccccc21 | -10.9% |
| CC[N+](C)(CC)CC(O)C[N+]1(C)CC2CCCCC2C1 (stereo not given) | -1.7% |
| Cc1onc(-c2c(F)cccc2Cl)c1-c1ncc(-c2ccc(Cl)cc2)o1 | 3.3% |
| c1ccc(CSc2nn[nH]n2)cc1 | -8.1% |
| C=C(C)C(=O)NC(Cc1cnc[nH]1)C(=O)O (stereo not given) | 0.5% |
| Cc1cccc2c1Oc1ccccc1C2NC(=O)OCCc1ccccc1 (stereo not given) | -8.25% |
